# An excerpt weighted towards active compounds, which were near 3.8% of everything screened.
# ADAM10 inh = inhibitors of human ADAM10. inhibition, % at 7 µM. recombinant ADAM10, EDANS/DABCYL FRET peptide cleavage, 3 h. AID 720582. 0.62% of 370,000 active;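 active = inhibition above a per-campaign cutoff equal to the mean of compounds falling between control-based bounds plus 3 SD, cut at about 20% in these data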
# ADAM17 inh = inhibits human ADAM17; P78536; recombinant ADAM17, EDANS/DABCYL FRET peptide cleavage; inhibition, % at 6.95 µM; 0.83% of 370,000 active; AID 720648;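 active = inhibition above the mean of compounds lying between control limits plus 3 SD, set per campaign, cut at about 8.5% in these data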
# Target sequence (P78536 215-824 limits assumed): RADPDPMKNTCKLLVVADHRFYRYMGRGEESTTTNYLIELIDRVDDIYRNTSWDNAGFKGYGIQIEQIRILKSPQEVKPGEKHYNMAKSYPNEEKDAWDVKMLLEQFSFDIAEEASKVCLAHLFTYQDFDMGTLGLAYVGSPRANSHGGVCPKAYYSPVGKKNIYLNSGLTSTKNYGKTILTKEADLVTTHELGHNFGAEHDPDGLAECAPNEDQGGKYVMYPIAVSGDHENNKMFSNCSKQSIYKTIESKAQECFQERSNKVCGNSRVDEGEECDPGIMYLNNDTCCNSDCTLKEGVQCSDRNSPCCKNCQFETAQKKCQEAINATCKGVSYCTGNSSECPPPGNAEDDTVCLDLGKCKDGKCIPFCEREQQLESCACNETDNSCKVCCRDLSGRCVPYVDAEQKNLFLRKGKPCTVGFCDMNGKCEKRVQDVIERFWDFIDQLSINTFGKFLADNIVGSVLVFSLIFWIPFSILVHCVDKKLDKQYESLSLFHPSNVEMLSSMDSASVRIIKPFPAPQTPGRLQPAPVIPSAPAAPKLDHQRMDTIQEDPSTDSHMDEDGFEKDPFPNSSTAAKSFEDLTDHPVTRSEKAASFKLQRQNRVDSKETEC
# FGF22 binding-1 = shifts melting point of recombinant human FGF22 | 1.5% of 340,000 active | AID 651658 | recombinant FGF22 thermal shift, SYPRO orange fluorescence; percent of sucrose octasulfate shift, DMSO zero | activity (Tm shift, normalised), % at 9.99 µM | Q9HCT0;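 active = mean Tm shift, scaled 0 neutral to 100 positive control, at about 1.3% or above, every replicate too, limit read from the data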
# proKLK7 act = activates the human kallikrein-7 zymogen | P49862 | purified proKLK7, EDANS-DABCYL substrate fluorescence; 100% is mature enzyme control, 0% vehicle | activation, % at 7 µM | 0.9% of 370,000 active;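 active = activation above the mean of all tested compounds plus 3 SD, computed per campaign excluding outliers beyond control limits, cut at about 13% in these data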
# Ecoli rRNA inh = selective bacterial rRNA inhibition in E. coli; E. coli WT GFP vs humanized-ribosome RFP mutants, fluorescence, 24 h; hits give low values; DMSO median 0, no signal -100; 1.6% of 350,000 active; GFP signal change (wild-type ribosome), % (no concentration beside the values);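 active = significant combined selectivity score with lowered wild-type GFP, culture density cut under 30%, mutant RFP and density less affected; inactive = any of these conditions unmet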
# FGF22 binding-2 = binds human FGF22 shifting its melting temperature. 2% of 1,000 active. recombinant FGF22 thermal shift, SYPRO orange fluorescence. shares compounds with FGF22 binding-1. thermal shift activity, °C (ΔTm) at 38 µM;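 active = fitted rise in melting shift crosses a set limit at or below the top valid dose tested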
# FGF22 TSA DP = binds human FGF22 shifting its melting temperature | shares compounds with FGF22 binding-1 | Thermal shift assay, SYPRO orange, melting temperature shift | Tm shift (activity), % at 38 µM | 50 tested, under 10 active;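 active = compounds whose fitted dose curve of melting temperature shift rises past a set threshold within the tested doses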
# TSA no protein = shows thermal shift signal without protein, FGF22 counter-screen | AC50, µM (doses to about 38 µM) | shares compounds with FGF22 binding-1 | 2% of 1,000 active | compound-only SYPRO orange thermal shift counter-screen, no protein | AID 743019;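 active = rising signal whose fitted curve reaches the 0.54 level within the top valid dose, showing a melting point, actives reach about 13 µM in these data; inactive = the rest, including activity in the opposite direction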; also: value is where the raw curve crosses a fixed level and not half-maximal
# Numbers stand for hits; 0 = inactive; - = no result shown.
SMILES,ADAM10 inh,ADAM17 inh,FGF22 binding-1,proKLK7 act,Ecoli rRNA inh,FGF22 binding-2,TSA no protein,others
CCc1ccc(N2CC(C(=O)OCC(=O)Nc3ccc(C#N)cc3)CC2=O)cc1 (stereo unspecified),0,0,1.6,0,0,0,0,
COc1ccc(NC(=O)N[C@@H]2CC[C@@H](CCNS(=O)(=O)c3ccccc3F)O[C@H]2CO)cc1,-,-,0,-,0,-,-,
COCC(=O)Nc1ccc2c(c1)OC[C@H](C)N(C(=O)c1cnccn1)C[C@H](C)[C@@H](OC)CN(C)C2=O,-,-,0,-,0,-,-,
COc1ccc2c3c(n(C)c2c1)[C@@H](CO)N(C(=O)Nc1ccc(F)cc1)CC31CCN(C(=O)CC2CC2)CC1,-,-,-,-,0,-,-,
Cc1noc(C)c1S(=O)(=O)N(C)C[C@@H]1Oc2ccc(NC(=O)Cc3ccccc3)cc2CC(=O)N([C@@H](C)CO)C[C@@H]1C,-,-,0,-,0,-,-,
O=C(Nc1ccc(S(=O)(=O)NCc2ccccc2)cc1)c1ccccc1[N+](=O)[O-],0,0,2.4,0,-,0,0,
CNC[C@@H]1Oc2c(NS(C)(=O)=O)cccc2C(=O)N(C)C[C@H]1C,-,-,-,-,0,-,-,
CC(=O)Nc1ccc2c(c1)C(=O)N(C)C[C@@H](C)[C@H](CN(C)S(C)(=O)=O)O2,-,-,-,-,0,-,-,
COCC(=O)Nc1ccc2c(c1)C(=O)N(C)[C@H]1CC[C@@H](CC(=O)NCc3cccc(F)c3)O[C@@H]1CO2,-,-,0,-,0,-,-,
O=C(c1cccc(F)c1)N1C[C@H]2[C@@H](c3ccccc31)[C@@H](CO)N2C(=O)c1ccccn1,-,-,3.3,-,0,0,0,
COCC#Cc1ccc2c(c1)O[C@H](CN(C)C(=O)c1ccccc1)[C@@H](C)CN([C@@H](C)CO)S2(=O)=O,-,-,8.3,-,0,0,0,
Cc1cc(C(=O)Nc2cccc3ccccc23)n(-c2ccccc2)n1,0,0,3.2,0,0,0,0,
CN1CCN(C(=O)C[C@H]2C[C@@H]3c4cc(NC(=O)CC5CC5)ccc4O[C@@H]3[C@@H](CO)O2)CC1,-,-,0,-,0,-,-,
CC(=O)Nc1ccc(S(=O)(=O)Nc2nc3ccccc3nc2Nc2cccc(S(N)(=O)=O)c2)cc1,0,0,2.0,0,0,0,0,
COc1ccc(/C=N/NC(=O)c2cccc([N+](=O)[O-])c2)cc1OC,0,0,1.6,0,0,0,0,
N#C[C@@H]1[C@H](c2ccc(C#Cc3ccccc3F)cc2)[C@@H](CO)N1C(=O)C1CCCC1,-,-,-,-,0,-,-,
CC(C)(C)NC(=O)N1CCC(CO)(Cc2ccccc2Cl)CC1,0,0,1.5,0,0,0,0,
C[C@@H]1CN([C@@H](C)CO)C(=O)c2cc(NC(=O)C3CCCCC3)ccc2O[C@@H]1CN(C)Cc1ccc(-c2ccccc2)cc1,-,-,0,-,0,-,-,
CN(c1ccc(C(=O)Nc2ccc3c(c2)OCO3)cc1)S(C)(=O)=O,0,0,0,0,0,-,-,
CC(=O)Nc1ccc(S(=O)(=O)Nc2nc3ccc([N+](=O)[O-])cc3s2)cc1,0,0,3.4,0,0,0,0,
Oc1ccc(-c2nnc(Nc3cccc(O)c3)c3ccccc23)cc1,0,0,1.9,0,0,0,0,
CC1(c2ccc3ccccc3c2)NC(=O)N(CC(=O)Nc2ncccc2O)C1=O (stereo unspecified),0,0,1.7,0,0,0,0,
C[C@H](CO)N1C[C@H](C)[C@@H](CN(C)C(=O)Nc2cccc3ccccc23)Oc2c(NC(=O)C3CC3)cccc2C1=O,-,-,2.2,-,0,0,0,
Nc1nccc(-c2ccc(-n3cccc3)cc2)n1,0,0,2.3,0,0,0,0,
COc1cccc(NC(=O)N2C[C@H](O)COC[C@@H]3O[C@H](CC(=O)NC4CCC4)CC[C@H]32)c1,-,-,0,-,0,-,-,
SMILES,ADAM10 inh,ADAM17 inh,FGF22 binding-1,proKLK7 act,Ecoli rRNA inh,FGF22 binding-2,TSA no protein,others
C[C@@H]1CC=CC[C@H](c2ccccc2)NC(=O)[C@@H](Cc2ccccc2)N(C)C(=O)c2ccccc2O1 (mixture of isomers),-,-,-,-,0,-,-,
CN(C)c1cccc(C(=O)n2cc(C(=O)c3cc(F)ccc3O)cn2)c1,0,0,-,0,-,-,-,
C=CCNC(=O)[C@@H]1[C@H]2C(=O)O[C@H](c3ccccc3)[C@H](c3ccccc3)N2[C@H](c2ccc(O)cc2)[C@@]12C(=O)N(C(=O)OCCOC)c1ccc(C#Cc3ccc(OC)cc3)cc12,-,-,0,-,-,-,-,
COc1c(O)ccc(/C=C(\C#N)c2nc3ccccc3[nH]2)c1[N+](=O)[O-],0,0,1.4,0,0,0,0,
O=C(N/N=C/c1cn(CCOc2ccccc2)c2ccccc12)c1ccncc1,0,0,-,0,-,-,-,
COc1ccc(C2C(C#N)=C(C)NC(C)=C2C#N)c(OC)c1,0,0,0,0,0,-,-,
C[C@H]1CN([C@@H](C)CO)C(=O)c2cc(-c3cccnc3)cnc2O[C@@H]1CN(C)C(=O)Cc1cccnc1,-,-,0,-,0,-,-,
COc1ccc(-c2cn(CC[C@@H]3CC[C@@H](NC(=O)Nc4ccc(F)cc4)[C@H](CO)O3)nn2)cc1,-,-,-,-,0,0,0,
CN(C)C(=O)C[C@H]1CC[C@H]2[C@@H](COc3ccc(NC(=O)c4cnccn4)cc3C(=O)N2C)O1,-,-,0,-,0,-,-,
Cc1ccc(-c2nnn(CC(=O)NCCc3ccc4c(c3)OCO4)n2)cc1,0,0,8.9,0,0,0,0,
CCc1ccc(NC(=O)c2ccc(-n3cncn3)c([N+](=O)[O-])c2)cc1,0,0,2.3,0,0,0,0,
CCOC(=O)C1=CCN(S(=O)(=O)c2cccc(Cl)c2)C1c1ccc(C)cc1 (stereo unspecified),0,0,0,0,0,-,-,
C[C@@H]1CN([C@H](C)CO)C(=O)c2cc(-c3ccncc3)cnc2O[C@@H]1CN(C)C(=O)NC1CCCC1,-,-,0,-,0,-,-,
Cc1cc(C)c[n+](CC(=O)c2ccc(NC(=O)c3ccccc3)cc2)c1,0,0,0,0,0,-,-,
O=C(O/N=C1\CCCc2ccccc21)C1CC1,0,0,2.7,0,0,0,0,
CCOC(=O)c1sc(Nc2ccc(OCC)cc2)nc1C,0,0,0,0,0,-,-,
COc1ccc(/C=C2/CCc3ccccc3C2=O)cc1OC,0,0,-,0,-,-,-,
C[C@H](CO)N1C[C@H](C)[C@H](CN(C)S(=O)(=O)c2ccc(F)cc2)Oc2ccc(NC(=O)c3ccncc3)cc2C1=O,-,-,1.9,-,0,0,0,
CC(NC(=O)CN(C)Cc1ccc(Br)cc1)c1ccccc1 (stereo unspecified),0,0,0,0,0,-,-,
